Assay results published in PubChem BioAssay (NCATS).
Unmarked numbers belong to inactive results. Inconclusive results are not listed. The source made the active and inactive calls. Unless noted, calls come from the whole dose curve; as a rule, active = well fitted curve in the direction sought with a large enough effect; inconclusive = small, poorly fitted or top-dose-only effect, or another doubt; inactive = no such curve, though single readings can be large; an effect the other way counts as inactive or inconclusive.

Assays:
[1] = molecular target: Lysosomal acid glucosylceramidase (Homo sapiens) (UniProt P04062); assay: Glucocerebrosidase-p2 (AID 348; in the data active = potency below about 10 µM; note: potency is the fitted concentration of half-maximal effect); details: purified GBA, blue fluorogenic substrate, 40 min
Lysosomal acid glucosylceramidase (Homo sapiens), sequence (P04062 whole entry, looked up): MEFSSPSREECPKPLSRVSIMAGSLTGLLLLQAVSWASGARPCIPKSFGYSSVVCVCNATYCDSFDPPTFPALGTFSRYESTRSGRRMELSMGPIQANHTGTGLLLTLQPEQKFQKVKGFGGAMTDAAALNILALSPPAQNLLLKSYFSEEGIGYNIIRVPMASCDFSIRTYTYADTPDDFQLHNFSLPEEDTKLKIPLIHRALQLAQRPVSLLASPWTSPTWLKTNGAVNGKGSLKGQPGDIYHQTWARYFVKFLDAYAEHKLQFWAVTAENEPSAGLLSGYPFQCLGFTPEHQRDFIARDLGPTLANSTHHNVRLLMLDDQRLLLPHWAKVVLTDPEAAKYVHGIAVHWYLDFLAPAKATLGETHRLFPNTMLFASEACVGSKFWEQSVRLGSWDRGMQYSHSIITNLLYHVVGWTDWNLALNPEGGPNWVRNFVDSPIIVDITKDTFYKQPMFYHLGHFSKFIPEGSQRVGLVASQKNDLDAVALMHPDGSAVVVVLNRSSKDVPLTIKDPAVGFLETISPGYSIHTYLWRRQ
How it was run: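 Compounds titrated from 0.6 nM upwards against 0.2 nM enzyme in pH 5.9 citric acid/KH2PO4, taurocholate, tween-20; blue fluorogenic substrate 80 uM, 40 min room temperature, stopped and read Ex 365/Em 440 for AC50.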

[2] = AP1 Signaling Pathway (AID 357; active = well fitted curve in either direction with a large enough effect, not every such curve was filed as active;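 note: ME-180 reporter cells stimulated with EGF at its EC50 level; % is set by controls: 0 for no effect and ±100 for the full control effect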); details: ME-180 AP-1-bla reporter, EGF-induced, beta-lactamase ratio, 5 h; at 7.69 µM (top of the series) unless noted
How it was run: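 Read-out was the 460nm/530nm emission ratio (excitation 405nm) after CCF4 loading for 2.5 hours at room temperature. Cells carried an AP-1-driven beta-lactamase reporter, were stimulated with EC50 EGF plus compound for 5 hours, and AC50 values came from titrations.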

[3] = molecular target: Cytochrome P450 1A2 (Homo sapiens) (UniProt P05177); assay: p450-cyp1a2 (AID 410; calls by dose curve; note: potency is the fitted concentration of half-maximal effect); details: recombinant CYP1A2, luciferin-ME demethylation, luminescence; series mostly up to 57 µM
Cytochrome P450 1A2 (Homo sapiens), sequence (P05177 whole entry, looked up): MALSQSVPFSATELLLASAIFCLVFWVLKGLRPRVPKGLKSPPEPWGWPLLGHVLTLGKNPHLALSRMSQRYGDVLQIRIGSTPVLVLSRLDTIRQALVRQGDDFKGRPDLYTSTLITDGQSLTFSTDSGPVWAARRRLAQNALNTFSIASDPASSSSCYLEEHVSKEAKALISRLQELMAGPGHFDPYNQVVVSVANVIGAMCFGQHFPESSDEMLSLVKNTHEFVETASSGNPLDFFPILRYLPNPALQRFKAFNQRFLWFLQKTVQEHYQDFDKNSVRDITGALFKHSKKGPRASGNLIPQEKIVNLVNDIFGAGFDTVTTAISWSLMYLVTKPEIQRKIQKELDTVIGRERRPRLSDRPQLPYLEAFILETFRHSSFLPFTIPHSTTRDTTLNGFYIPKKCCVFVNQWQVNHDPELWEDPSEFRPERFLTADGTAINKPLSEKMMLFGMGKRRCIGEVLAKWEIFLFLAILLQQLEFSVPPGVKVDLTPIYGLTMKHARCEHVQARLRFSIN
How it was run: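 Inhibition was calculated relative to 57 uM furafylline (full inhibition). The reaction used human CYP1A2 at 20nM with Luciferin-ME at its Km, 100uM, driven by an NADPH-regenerating system for 60 min at room temperature.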

[4] = NFAT Signaling Pathway (AID 444; active = well fitted curve in either direction with a large enough effect, not every such curve was filed as active;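 note: carbachol stimulus at about its EC50 of 1 µM final; % is set by controls: 0 for no effect and ±100 for the full control effect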); details: Jurkat NFAT-bla M1, carbachol, beta-lactamase ratio, 5 h; at 7.69 µM (top of the series) unless noted
How it was run: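 Jurkat cells carrying an NFAT-driven β-lactamase reporter and co-transfected muscarinic M1 receptor were treated with compound plus carbachol (1 uM final, an EC50 level) for 5 h at 37 °C. CCF4 loading followed for 1 h at RT; 460/530 nm ratio gave %activity.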

[5] = Stat Signaling Pathway (AID 446; active = well fitted curve in either direction with a large enough effect, not every such curve was filed as active;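 note: ME-180 cervical cancer cells given 40 pM IL-6 alongside compound; SIE-controlled beta-lactamase reporter measured as 460/530 nm FRET emission ratio; % is set by controls: 0 for no effect and ±100 for the full control effect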); details: ME-180 SIE beta-lactamase reporter, IL-6 stimulated, 5 h; series mostly up to 7.69 µM
How it was run: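 ME-180 SIE-bla cells; overnight plating; cpd + IL-6 40 pM, 5 h, 37 C; LiveBLAzer 2.5 h RT; 460/530 nm emission ratio. Normalized to 300 pM IL-6 and 125 nM JAK inhibitor controls.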

[6] = molecular target: Glucocorticoid receptor (Homo sapiens) (UniProt P04150); assay: GR-GFP Redistribution (AID 450;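 active = compounds whose dose series gives a full or clear partial fitted curve of increased nuclear translocation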; note: potency is the fitted concentration of half-maximal effect); details: U2OS GR-GFP nuclear translocation, laser cytometry, 2 h
Glucocorticoid receptor (Homo sapiens), sequence (P04150 whole entry, looked up, the tested form may be a part): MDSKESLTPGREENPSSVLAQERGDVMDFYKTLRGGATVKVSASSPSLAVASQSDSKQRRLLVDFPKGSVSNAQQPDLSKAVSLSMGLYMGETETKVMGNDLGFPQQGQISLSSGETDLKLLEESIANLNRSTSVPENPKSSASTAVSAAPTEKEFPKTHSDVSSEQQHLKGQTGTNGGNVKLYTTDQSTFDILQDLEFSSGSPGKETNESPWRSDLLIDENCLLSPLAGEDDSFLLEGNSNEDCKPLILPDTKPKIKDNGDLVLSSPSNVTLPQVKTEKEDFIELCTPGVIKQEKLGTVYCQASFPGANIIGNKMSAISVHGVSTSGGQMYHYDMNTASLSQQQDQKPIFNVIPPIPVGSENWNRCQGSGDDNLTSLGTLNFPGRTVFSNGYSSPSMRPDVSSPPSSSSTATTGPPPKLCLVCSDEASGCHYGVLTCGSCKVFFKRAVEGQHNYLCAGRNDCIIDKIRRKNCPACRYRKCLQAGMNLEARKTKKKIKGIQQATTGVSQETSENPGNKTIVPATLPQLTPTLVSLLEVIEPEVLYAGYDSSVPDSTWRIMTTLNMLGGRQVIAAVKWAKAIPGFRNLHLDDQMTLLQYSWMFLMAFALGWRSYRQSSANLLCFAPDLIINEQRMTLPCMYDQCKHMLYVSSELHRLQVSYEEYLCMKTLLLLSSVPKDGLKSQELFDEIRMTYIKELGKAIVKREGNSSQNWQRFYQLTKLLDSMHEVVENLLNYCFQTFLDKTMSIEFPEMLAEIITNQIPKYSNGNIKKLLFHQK

[7] = molecular target: Glucocorticoid receptor (Homo sapiens) (UniProt P04150); assay: GR-EFC Redistribution (AID 451; calls by dose curve; note: potency is the fitted concentration of half-maximal effect); details: CHO-K1 GR-EFC translocation, beta-gal luminescence, 2 h
How it was run: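 CHO-K1 cells stably expressing nuclear-localized β-gal enzyme acceptor and GR fused C-terminally to the enzyme donor fragment; ligand-driven nuclear translocation restores β-gal by complementation. Compounds titrated up to 46 uM final, 2 h at 37 °C; luminescence read.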

[8] = molecular target: Mitogen-activated protein kinase 10 (Mus musculus) (UniProt Q61831); assay: JNK3 AlphaScreen Assay (AID 530; active = well fitted curve in either direction with a large enough effect, not every such curve was filed as active;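 note: kinase came from lysate of stimulated human HepG2 cells; signal reports phosphorylation of biotinylated GST-cJun 1-79 at Ser73 with 10 µM ATP; % is set by controls: 0 for no effect and ±100 for the full control effect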); details: JNK3 lysate, c-Jun phosphorylation; series mostly up to 57.1 µM
How it was run: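 JNK3 came from HepG2 lysates pre-activated with IL-1beta and TNF-alpha and phosphorylated biotinylated GST-cJun (1-79) at 10 uM ATP, pH 7.6, room temperature. Compounds were titrated. AlphaScreen signal used anti-phospho-cJun (Ser73) antibody.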

[9] = molecular target: Cytochrome P450 3A4 (Homo sapiens) (UniProt P08684); assay: qHTS Assay for Activators of Cytochrome P450 3A4 (AID 885); details: recombinant CYP3A4, Luciferin-PPXE luminescence, 60 min; series mostly up to 57.1 µM; note: nearly all actives have a fitted effect of over 65% in size
Cytochrome P450 3A4 (Homo sapiens), sequence (P08684 whole entry, looked up): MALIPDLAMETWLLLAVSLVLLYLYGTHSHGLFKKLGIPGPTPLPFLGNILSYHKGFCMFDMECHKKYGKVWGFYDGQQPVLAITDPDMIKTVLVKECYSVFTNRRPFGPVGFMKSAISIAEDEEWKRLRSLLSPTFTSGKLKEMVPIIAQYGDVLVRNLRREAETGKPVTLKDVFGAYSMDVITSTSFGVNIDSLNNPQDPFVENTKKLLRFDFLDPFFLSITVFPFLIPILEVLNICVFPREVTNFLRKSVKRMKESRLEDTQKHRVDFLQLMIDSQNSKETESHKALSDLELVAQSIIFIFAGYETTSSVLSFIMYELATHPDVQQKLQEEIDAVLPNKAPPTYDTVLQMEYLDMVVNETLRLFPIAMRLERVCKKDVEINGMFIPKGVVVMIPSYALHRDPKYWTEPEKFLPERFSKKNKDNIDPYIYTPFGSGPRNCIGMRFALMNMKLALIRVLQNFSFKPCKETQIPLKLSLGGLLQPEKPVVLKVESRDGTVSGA
How it was run: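 20nM CYP3A4 + 25uM Luciferin-PPXE (=KM), 200mM KPO4; cpd 10 min RT; NADPH regen, 60 min RT; stop w/ detection buffer, 20 min; luminescence. Normalized to 57 uM ketoconazole.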

[10] = molecular target: Dual specificity protein kinase CLK4 (Homo sapiens) (UniProt Q9HAZ1); assay: qHTS Assay for Inhibitors of CDC-like Kinase 4 (Kinase-Glo Assay) (AID 1770); details: recombinant Clk4, Kinase-Glo ATP depletion luminescence; series mostly up to 66.7 µM; note: nearly all actives have a fitted effect of over 65% in size; note: potency is the fitted concentration of half-maximal effect
Dual specificity protein kinase CLK4 (Homo sapiens), sequence (Q9HAZ1 whole entry, looked up): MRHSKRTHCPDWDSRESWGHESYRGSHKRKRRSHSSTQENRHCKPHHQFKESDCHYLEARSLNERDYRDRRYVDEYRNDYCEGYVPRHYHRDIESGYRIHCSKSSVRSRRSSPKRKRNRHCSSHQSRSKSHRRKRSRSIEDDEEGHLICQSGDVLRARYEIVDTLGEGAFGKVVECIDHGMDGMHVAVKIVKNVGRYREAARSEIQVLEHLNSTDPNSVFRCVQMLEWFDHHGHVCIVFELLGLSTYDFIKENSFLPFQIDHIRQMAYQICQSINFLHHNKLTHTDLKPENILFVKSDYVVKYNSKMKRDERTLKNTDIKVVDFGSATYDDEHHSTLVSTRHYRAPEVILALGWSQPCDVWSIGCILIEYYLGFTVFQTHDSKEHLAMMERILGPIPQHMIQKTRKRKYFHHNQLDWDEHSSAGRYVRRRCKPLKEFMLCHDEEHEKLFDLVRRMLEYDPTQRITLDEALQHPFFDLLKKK
How it was run: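 Readout: Kinase-Glo luminescence from ATP left after a 4.5 h room-temperature reaction of 25 nM Clk4 with 100 uM RS peptide and 1 uM ATP (final). Buffer: 25 mM Tris pH 7.5, 10 mM MgCl2.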

[11] = molecular target: Dual specificity protein kinase CLK4 (Homo sapiens) (UniProt Q9HAZ1); assay: qHTS Assay for Inhibitors of CDC-like Kinase 4 (ADP-Glo Assay) (AID 1771); details: recombinant CLK4, ADP-Glo luminescence; series mostly up to 80 µM; note: nearly all actives have a fitted effect of over 70% in size; note: potency is the fitted concentration of half-maximal effect
How it was run: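 Kinase reaction: Clk4 at 25 nM, RS repeat peptide substrate at 100 uM, ATP at 1 uM, 1 hr, room temperature. Product ADP detected as luciferase signal via ADP-Glo.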

[12] = molecular target: Dual specificity protein kinase CLK4 (Homo sapiens) (UniProt Q9HAZ1); assay: qHTS Assay for Inhibitors of CDC-like Kinase 4 (ADP-FP Assay) (AID 1795); details: Transcreener ADP fluorescence polarization; series mostly up to 50 µM; note: nearly all actives have a fitted effect of over 60% in size; note: potency is the fitted concentration of half-maximal effect
How it was run: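 FP readout: Orange Transcreener ADP2 tracer (4 nM) plus ADP antibody, read after 30 min at room temperature. Kinase step: 6.25 nM Clk4, 100 uM RS peptide, 1 uM ATP, pH 7.5, 1 h.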

[13] = molecular target: Ubiquitin carboxyl-terminal hydrolase 1 (Homo sapiens) (UniProt O94782); assay: Inhibitors of USP1/UAF1: Pilot qHTS (AID 504865); details: purified USP1/UAF1, Ub-rhodamine cleavage fluorescence; series mostly up to 54.9 µM;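 note: rhodamine fluorescence freed from ubiquitin-rhodamine substrate followed over time; top concentration of the series differs between compounds; % is set by controls: 0 for no effect and ±100 for the full control effect; nearly all actives have a fitted effect of over 35% in size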
Ubiquitin carboxyl-terminal hydrolase 1 (Homo sapiens), sequence (O94782 whole entry, looked up): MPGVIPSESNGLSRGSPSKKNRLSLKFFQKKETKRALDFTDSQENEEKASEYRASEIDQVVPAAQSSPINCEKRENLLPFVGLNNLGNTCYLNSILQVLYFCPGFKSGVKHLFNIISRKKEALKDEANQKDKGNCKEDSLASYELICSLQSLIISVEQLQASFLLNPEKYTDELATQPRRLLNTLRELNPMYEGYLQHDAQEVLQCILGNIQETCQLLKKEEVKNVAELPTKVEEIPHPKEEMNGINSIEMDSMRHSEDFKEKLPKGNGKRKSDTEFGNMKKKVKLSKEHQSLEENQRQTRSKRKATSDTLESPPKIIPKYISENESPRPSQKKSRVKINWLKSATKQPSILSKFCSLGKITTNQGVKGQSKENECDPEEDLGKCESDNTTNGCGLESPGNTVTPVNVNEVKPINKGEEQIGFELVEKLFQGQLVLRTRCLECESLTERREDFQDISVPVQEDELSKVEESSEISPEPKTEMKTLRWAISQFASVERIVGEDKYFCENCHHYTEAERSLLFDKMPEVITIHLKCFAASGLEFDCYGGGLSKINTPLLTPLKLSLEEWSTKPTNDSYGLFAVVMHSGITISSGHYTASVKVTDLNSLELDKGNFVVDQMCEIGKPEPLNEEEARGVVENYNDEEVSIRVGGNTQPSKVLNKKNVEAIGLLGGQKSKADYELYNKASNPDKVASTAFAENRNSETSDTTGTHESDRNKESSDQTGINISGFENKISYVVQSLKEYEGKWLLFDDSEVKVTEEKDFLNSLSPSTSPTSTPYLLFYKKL
How it was run: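 1nM USP1/UAF1 + cpd, 15 min RT; start w/ Ub-Rho 150nM final; kinetic FL 480/540 nm, 6 reads q60 s. Buffer 50mM HEPES pH 7.8, 0.5mM EDTA, 1mM TCEP, 0.01% Tween-20, 0.1 mg/ml BSA.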

[14] = molecular target: Cytochrome P450 2C19 (Homo sapiens) (UniProt P33261); assay: qHTS Assay for Inhibitors and Substrates of Cytochrome P450 2C19 (AID 899); details: recombinant CYP2C19, luciferin-H EGE luminescence; series mostly up to 57.1 µM; note: potency is the fitted concentration of half-maximal effect; nearly all actives have a fitted effect of over 60% in size
Cytochrome P450 2C19 (Homo sapiens), sequence (P33261 whole entry, looked up): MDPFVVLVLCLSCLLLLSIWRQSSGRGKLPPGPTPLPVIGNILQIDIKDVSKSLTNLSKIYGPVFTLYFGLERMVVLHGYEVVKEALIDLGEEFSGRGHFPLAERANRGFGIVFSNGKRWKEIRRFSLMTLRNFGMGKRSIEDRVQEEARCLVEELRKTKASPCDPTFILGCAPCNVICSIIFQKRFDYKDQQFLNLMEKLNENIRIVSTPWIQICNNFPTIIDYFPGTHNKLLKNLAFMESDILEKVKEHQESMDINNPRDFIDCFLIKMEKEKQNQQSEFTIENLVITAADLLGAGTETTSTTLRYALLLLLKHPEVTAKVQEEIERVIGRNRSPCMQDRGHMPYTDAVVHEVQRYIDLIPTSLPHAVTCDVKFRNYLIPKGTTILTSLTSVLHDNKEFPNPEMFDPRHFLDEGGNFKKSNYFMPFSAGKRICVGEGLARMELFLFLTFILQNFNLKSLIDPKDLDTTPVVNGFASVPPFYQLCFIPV
How it was run: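 In 50mM KPO4, the reaction held 5nM enzyme and KM-level (10uM) Luciferin-H EGE; it ran 60 min at 37C after NADPH regeneration and a 10 min compound preincubation. Luminescence values were scaled to 57uM ketoconazole as complete inhibition.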

[15] = molecular target: Cytochrome P450 3A4 (Homo sapiens) (UniProt P08684); assay: qHTS Assay for Inhibitors and Substrates of Cytochrome P450 3A4 (AID 884); details: recombinant CYP3A4, Luciferin-PPXE luminescence; series mostly up to 57.1 µM; note: potency is the fitted concentration of half-maximal effect; nearly all actives have a fitted effect of over 50% in size
How it was run: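 20 nM human CYP3A4 with 25 uM Luciferin-PPXE (at KM) in 200 mM KPO4, preincubated 10 min with compound; NADPH regeneration started a 60 min RT reaction. Luciferin detected by luminescence, normalized to 57 uM ketoconazole as full inhibition.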

[16] = molecular target: 3',5'-cyclic-AMP phosphodiesterase 4B (Homo sapiens) (UniProt Q07343); assay: qHTS Assay for Inhibitors of PDE-IV (AID 607; active = well fitted activation curve with a large enough effect in the main read-out, with a control signal flat, not every such curve was filed as active; note: % of control where 0% means no effect); details: HEK293 ACTOne CNG channel cells, membrane potential fluorescence; series mostly up to 22.9 µM
3',5'-cyclic-AMP phosphodiesterase 4B (Homo sapiens), sequence (Q07343 whole entry, looked up): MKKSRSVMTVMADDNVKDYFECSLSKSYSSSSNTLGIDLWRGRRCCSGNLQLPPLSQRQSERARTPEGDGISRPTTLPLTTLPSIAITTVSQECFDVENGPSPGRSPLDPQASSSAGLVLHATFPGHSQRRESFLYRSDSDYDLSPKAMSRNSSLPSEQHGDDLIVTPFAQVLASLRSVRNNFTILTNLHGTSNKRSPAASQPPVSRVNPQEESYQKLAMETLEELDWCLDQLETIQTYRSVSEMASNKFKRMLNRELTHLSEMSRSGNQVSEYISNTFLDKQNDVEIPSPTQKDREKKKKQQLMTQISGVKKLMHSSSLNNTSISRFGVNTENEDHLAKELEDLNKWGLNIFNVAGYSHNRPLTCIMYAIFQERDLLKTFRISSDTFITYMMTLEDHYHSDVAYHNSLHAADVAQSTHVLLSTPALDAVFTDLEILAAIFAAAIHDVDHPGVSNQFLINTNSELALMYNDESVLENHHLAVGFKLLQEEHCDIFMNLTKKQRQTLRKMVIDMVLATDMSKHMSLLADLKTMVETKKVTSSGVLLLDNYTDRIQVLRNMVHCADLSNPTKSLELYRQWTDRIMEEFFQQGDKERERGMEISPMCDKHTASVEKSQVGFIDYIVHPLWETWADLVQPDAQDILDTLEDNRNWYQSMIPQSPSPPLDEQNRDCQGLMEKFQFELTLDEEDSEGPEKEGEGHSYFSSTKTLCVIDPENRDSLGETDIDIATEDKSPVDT
How it was run: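 ACTOne HEK293 cells carry a modified cAMP-gated CNG channel and express endogenous PDE4; plated 1000 cells/well, compounds up to 22.9 uM final. Membrane-potential dye fluorescence (ex 535/em 590) was read; parental cells received 10 uM forskolin + 100 uM RO 20-1724.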

## c1ccc(Nc2nc(-c3cccnc3)nc3ccccc23)cc1
[1]
  Potency: > 11.4 µM
[2]
  activity change, negative = inhibition: 6.52%
[3]
  Potency: 0.398 µM (active)
[4]
  activity change, negative = inhibition: 17%
[5]
  outcome: inactive
[6]
  Potency: > 46 µM
[7]
  Potency: > 46 µM
[8]
  Potency: inactive
[9]
  outcome: inactive
[10]
  Potency: 2.51 µM (active)
[11]
  Potency: 3.55 µM (active)
[12]
  Potency: 2 µM (active)
[13]
  Potency: inactive

## COc1cccc(-c2ccc3ncnc(N4CCNCC4)c3c2)c1
[1]
  Potency: > 11.4 µM
[2]
  activity change, negative = inhibition: 1.7%
[4]
  activity change, negative = inhibition: 11.4%
[6]
  Potency: > 46 µM
[7]
  Potency: > 46 µM
[8]
  Potency: inactive
[9]
  outcome: inactive
[14]
  Potency: 3.16 µM (active)
[10]
  Potency: 1.78 µM (active)
[11]
  Potency: 2 µM (active)
[12]
  Potency: 1 µM (active)

## CN(Cc1ccco1)c1ncnc2ccc(-c3cccc(NS(C)(=O)=O)c3)cc12
[1]
  Potency: > 11.4 µM
[3]
  Potency: 0.398 µM (active)
[4]
  activity change, negative = inhibition: 14.3%
[5]
  outcome: inactive
[6]
  Potency: > 46 µM
[7]
  Potency: > 46 µM
[8]
  Potency: inactive
[15]
  Potency: 5.01 µM (active)
[9]
  outcome: inactive
[14]
  Potency: 7.94 µM (active)
[10]
  Potency: 7.08 µM (active)
[11]
  Potency: 7.94 µM (active)
[12]
  Potency: 7.94 µM (active)
[13]
  Potency: inactive

## COCCn1c(=O)c(-c2ccc(F)cc2)nc2cnc(Oc3ccccc3)nc21
[1]
  Potency: > 11.4 µM
[3]
  Potency: 0.794 µM (active)
[4]
  activity change, negative = inhibition: 9.44%
[5]
  outcome: inactive
[6]
  Potency: > 9.22 µM
[7]
  Potency: > 46 µM
[8]
  Potency: inactive
[16]
  Potency: inactive
[9]
  outcome: inactive
[10]
  Potency: inactive
[11]
  Potency: inactive
[12]
  Potency: inactive
[13]
  Potency: inactive

## Cc1cccc(CNc2ncncc2-c2ccccc2CN(C)C)c1
[1]
  Potency: > 11.4 µM
[2]
  activity change, negative = inhibition: 1.18%
[6]
  Potency: > 46 µM
[7]
  Potency: > 46 µM
[8]
  Potency: inactive
[16]
  Potency: inactive
[10]
  Potency: inactive
[11]
  Potency: inactive
[12]
  Potency: inactive
[13]
  Potency: inactive
